Drawing on the OligoGym collection, this text covers sensor-assay potency score (higher = more potent) for 39 sequences.
Also: reference of the scale not given here.

One assay deals with METRNL. The experiment in a line: pooled miR-30 sensor sort-seq; sequence = guide strand. Particulars: shRNA.
TACTGGAAGCCTGTGGTCCTCC yielded a sensor-assay potency score (higher = more potent) of -0.709.

For the sequence TGAAGCGTGGGGCACAGCCGAG, the sensor-assay potency score (higher = more potent) was -1.51. Consider TCGAACGGCGAAGTCGCTGGTG, for which the sensor-assay potency score (higher = more potent) is -0.372.

Regarding TGAAGGACCTGATGCACACGGT, the sensor-assay potency score (higher = more potent) was -0.842. The sequence TTAGTTTGCATTTTACAGCATT gave a sensor-assay potency score (higher = more potent) of -0.859. TAGAGTCTGCTCACGCGCAGGT showed a sensor-assay potency score (higher = more potent) of 0.197. TACATCCTCTGGAAGTCCTTGA: the sensor-assay potency score (higher = more potent) came out at 0.329. For TAACGATGAGAGCACCTGTTGG, the sensor-assay potency score (higher = more potent) was -0.773.

As for TTTTACAGCATTTCCAATCGGC, the sensor-assay potency score (higher = more potent) was 0.396. The sequence ATAGAGTCTGCTCACGCGCAGG came in with a sensor-assay potency score (higher = more potent) of -1.52.

TTAACGATGAGAGCACCTGTTG had a sensor-assay potency score (higher = more potent) of -1.05. Regarding TGGAAGTCCTTGAAGCGTGGGG, the sensor-assay potency score (higher = more potent) is -0.538.

A further assay has as its target METTL16. The assay is described as above. Particulars: shRNA.
In the case of TTTAAGAGCATCCATCAGGAGT, the sensor-assay potency score (higher = more potent) is -1.04. The same measure, in the same setting: with TAAGGCATCGTCCACCTCCTTC the figure was -0.93; with TTCTTCGCTTACTTGGTGGTGA, 0.819. The sequence TTTGCTTACCTAATTCTGCTTC showed a sensor-assay potency score (higher = more potent) of 0.554. With TTAACGTTTATCAAACACTTAA, the sensor-assay potency score (higher = more potent) is -1.21. As for TTCTTCTTTAAGAGCATCCATC, the sensor-assay potency score (higher = more potent) was -1.07. For TGTATTAACAGAACTAGGCGGA, the sensor-assay potency score (higher = more potent) was 0.503.

The sequence TTCTTTAAGAGCATCCATCAGG came in with a sensor-assay potency score (higher = more potent) of -0.744. The same measure, in the same setting: next, TTATCAAACACTTAAACAGGTA: -0.44.

TAACAAACTCTAATTCACCTCC came in with a sensor-assay potency score (higher = more potent) of 0.296. TTGTCCTTGTATCTATTTCTTG yielded a sensor-assay potency score (higher = more potent) of -1.01.

In the case of TTTCTCTAATTTTCTTCGCTTA, the sensor-assay potency score (higher = more potent) was -0.889.

A further assay has as its target METTL21C. The description is as above. To be noted: shRNA.
Take TGTTGTGTCAAAAACTTGCTTG: the sensor-assay potency score (higher = more potent) is 0.0873.

Regarding TCATAGTCGGTGCTGAACCTGA, the sensor-assay potency score (higher = more potent) was -0.238. Sequence TAGATTAACCAGATAATCTTAA yielded a sensor-assay potency score (higher = more potent) of -0.406. For the sequence TATCTTGTTGGATTCTTCTAGG, the sensor-assay potency score (higher = more potent) is -0.565. Turning to TTCTTCTCAGCCTCTAACCAGC, the sensor-assay potency score (higher = more potent) is -1.05.

As to TAACTCTCTATGGATTCCTGGA, the sensor-assay potency score (higher = more potent) was -0.728.

Consider TTAGAAATTAGAAAGTTTCTGC, for which the sensor-assay potency score (higher = more potent) stood at 0.573. For the sequence TTAGATATTTAGATTAACCAGA, the sensor-assay potency score (higher = more potent) is -0.625. Regarding TAAAAGATTGTATTGAAGGTTT, the sensor-assay potency score (higher = more potent) was -0.706.

The sequence TTCCTGGATGACAATCTCCTTT returned a sensor-assay potency score (higher = more potent) of -0.999.

As for TGTAGGAACAAATTTCTGGAGG, the sensor-assay potency score (higher = more potent) was -0.694. The same measure, in the same setting: with ATCTGTAGGAACAAATTTCTGG the figure was -0.452.

A further assay concerns the target METTL21D. The description is as above. Particulars: shRNA.
Sequence TATAGAACTACATTTGTAGTTA returned a sensor-assay potency score (higher = more potent) of 0.621.

The sequence TTGTAGTTATTCAAAAACCTTT had a sensor-assay potency score (higher = more potent) of -1.15. The sequence TTGGCTTGAACAGAACCAGTGA registered a sensor-assay potency score (higher = more potent) of 0.803.
